“And” between values parts separate entries of the source, which are not always exact repeats. Equal values may be shown once. Records with an inconclusive call do not appear. The source made the active and inactive calls. Unless noted, calls come from the whole dose curve; as a rule, active = well fitted curve in the direction sought with a large enough effect; inconclusive = small, poorly fitted or top-dose-only effect, or another doubt; inactive = no such curve, though single readings can be large; an effect the other way counts as inactive or inconclusive.
What was measured:
[1] = Cellular Toxicity (caspase-3) HepG2 (AID 654); conditions: HepG2 caspase-3 activation, luminescence, 0% = DMSO only, 100% = tamoxifen; series mostly up to 92.2 µM;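 note: cells exposed to compound for 16 hours before reading; 0% = DMSO alone and 100% = caspase signal from 100 µM tamoxifen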
Method in brief: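 qHTS, HepG2, 1500 cells/well, complete medium; cpd 16 h 37 °C; Caspase-Glo 3/7, 20 min RT; lum. Norm: DMSO vs 100 uM tamoxifen; AC50 Hill fit.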

[2] = Cellular Toxicity (caspase-3) Jurkat (AID 655); conditions: Jurkat caspase-3 activation, luminescence, DMSO = 0%, tamoxifen = 100%; series mostly up to 92.2 µM;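 note: cells exposed to compound for 16 h at 37 °C before reading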
Method in brief: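 5000 Jurkat cells/well; compound 16 hr, 37 °C; Caspase-Glo 3/7 added, 20 min RT; luminescence read. Norm: DMSO = 0%, tamoxifen 100 uM = 100%. AC50, Hill model.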

[3] = Cellular Toxicity (caspase-3) HUV-EC-C (AID 656); conditions: HUV-EC-C cells, caspase-3 activation (apoptosis), vehicle = 0, 100 µM tamoxifen = 100%; series mostly up to 92.2 µM
Method in brief: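 qHTS; HUV-EC-C, 1000 cells/well; 5 hr settle, 16 hr cmpd, 37°C; Caspase-Glo 3/7, 20 min RT; luminescence. Norm: DMSO = 0%, tamoxifen 100 uM = 100%. Hill-fit AC50.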

[4] = Cellular Toxicity (caspase-3) SHSY5Y (AID 657); conditions: SH-SY5Y caspase-3 activation, DMSO zero, 10 µM staurosporine = 100%; series mostly up to 91.7 µM;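 note: cells exposed to compound for 16 hours at 37 °C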
Method in brief: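 qHTS, SH-SY5Y, 1500 cells/well, 5 h pre-incubation 37 °C; compound 16 h 37 °C; Caspase-Glo 3/7 1 h RT; luminescence. Norm.: DMSO = 0, 10 uM staurosporine = 100%. Hill fit → AC50.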

[5] = Cellular Toxicity (caspase-3) BJ (AID 658); conditions: BJ fibroblasts, luminescence, normalized: DMSO 0%, staurosporine 100%; series mostly up to 91.7 µM;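 note: cells exposed to compound for 16 hours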
Method in brief: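 Luminescent aminoluciferin-substrate cleavage reports caspase 3/7 activity in normal human BJ fibroblasts after 16 hr compound exposure at 37 °C. Normalized to DMSO (basal) and 10 uM staurosporine (100%); AC50 from Hill fit of concentration-response.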

[6] = Cellular Toxicity (caspase-3) MRC-5 (AID 659); conditions: MRC-5 cells, luminescence, normalized: DMSO 0%, 10 µM staurosporine 100%; series mostly up to 91.7 µM
Method in brief: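 Luminescence from caspase-cleaved aminoluciferin substrate (Caspase-Glo 3/7, 1 hr RT) reports caspase 3/7 activity in MRC-5 lung fibroblasts after 16 hr compound exposure. Normalized to DMSO basal and 10 uM staurosporine as 100%; AC50 from Hill fits.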

[7] = Cellular Toxicity (caspase-3) Mesangial (AID 660); conditions: mesangial cells, normalized: DMSO 0%, 100 µM tamoxifen 100%; series mostly up to 91.7 µM;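 note: combined caspase 3 and 7 activity read by Caspase-Glo luminescence; cells exposed to compound for 16 h before the caspase read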
Method in brief: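 Concentration-response qHTS: compound-induced rise in caspase 3/7 luminescence in human mesangial cells after 16 h, normalized to DMSO and 100 uM tamoxifen controls.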

[8] = Cellular Toxicity (caspase-3) SK-N-SH (AID 661); conditions: SK-N-SH caspase-3 activation, qHTS, DMSO as zero, staurosporine as full; series mostly up to 91.7 µM;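 note: cells exposed to compound for 16 hours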
Method in brief: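 Caspase 3/7 activation is measured as a luminescence increase from aminoluciferin released by substrate cleavage in SK-N-SH cells after 16 hr compound treatment; values are AC50 from concentration-response curves.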

[9] = Cellular Toxicity (caspase-3) H-4-II-E (AID 663); conditions: H-4-II-E rat hepatoma, scaled: DMSO 0%, 100 µM tamoxifen 100%; series mostly up to 92.2 µM;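 note: cells exposed to compound for 16 hr before readout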
Method in brief: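 Luminescence from caspase-cleaved aminoluciferin substrate, read 20 min after reagent addition, reports caspase 3/7 activation in rat H-4-II-E cells after 16 hr compound exposure. Normalized to DMSO (basal) and 100 uM tamoxifen (100%); AC50 from Hill fits.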

[10] = Cellular Toxicity (caspase-3) Hek293 (AID 664); conditions: HEK293 caspase-3 activation, DMSO = 0%, 100 µM tamoxifen = 100%; series mostly up to 92.2 µM;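 note: cells exposed to compound for 16 h at 37 °C before readout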
Method in brief: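 Activation of caspase-3/7 is measured as increased luminescence from cleaved peptide-aminoluciferin substrate in HEK293 cells treated 16 hours at 37 °C. AC50 values come from Hill-equation fits of concentration-response data.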

[11] = Cellular Toxicity (caspase-3) N2a (AID 665); conditions: N2a cells, luminescence, normalized: DMSO 0%, 10 µM staurosporine 100%; series mostly up to 92.2 µM;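 note: compound exposure lasted 16 h at 37 °C before readout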
Method in brief: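 Plated mouse neuroblastoma N2a cells received titrated compounds for 16 h in complete medium. Caspase activity was then detected with a peptide-aminoluciferin luminescent reagent.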

[12] = Cellular Toxicity (caspase-3) NIH 3T3 (AID 666); conditions: NIH 3T3 caspase-3 activation, apoptosis/toxicity, 0% DMSO, 100% is 100 µM tamoxifen; series mostly up to 92.2 µM;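 note: 0% = DMSO basal and 100% = 100 µM tamoxifen stimulation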
Method in brief: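 Concentration-response qHTS in NIH 3T3 mouse fibroblasts scores caspase-3/7 activation as rising luminescence after 16 hr compound exposure. Signals are scaled between DMSO-only and 100 uM tamoxifen.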

[13] = Cellular Toxicity (caspase-3) Renal Proximal Tubule (AID 667); conditions: renal proximal tubule cells; series mostly up to 91.7 µM;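 note: cells exposed to compound for 16 hours at 37 °C before detection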
Method in brief: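 AC50 derived by standard Hill fit of concentration-response data, normalized between DMSO basal and 10 uM staurosporine as 100% stimulation. Cells: primary rat kidney proximal tubule, 16 h treatment at 37 °C.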

[14] = MultiTox-Fluor Cytotoxicity Assay - LYMP1-001 - Dead Cells (AID 946); conditions: LYMP1-001 lymphoblastoid cells, dead-cell protease fluorescence; series mostly up to 92.2 µM;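 note: 0% = DMSO and 100% = tetraoctylammonium bromide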
Method in brief: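 AC50 from Hill fit of concentration-response; data normalized to DMSO (basal) and 15 uM tetraoctylammonium bromide (100%). LYMP1-001 lymphoblastoid cells, 2500/well, 16 hr compound at 37 C; dead-cell protease fluorescence, Ex/Em 485/520.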

[15] = target: Vitamin D3 receptor (Homo sapiens) (UniProt P11473); assay: qHTS assay for small molecule antagonists of vitamin D receptor signaling (AID 588541; calls by dose curve;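 note: receptor activated by calcitriol during compound treatment; % is set by controls: 0 for no effect and ±100 for the full control effect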); conditions: HEK293T VDR-UAS-bla, beta-lactamase ratio, antagonist mode; series mostly up to 76.7 µM
Method in brief: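 VDR-UAS-bla HEK293T cells (2000/well, 2% charcoal-stripped FBS) were treated with titrated compounds plus 1-alpha,25-dihydroxyvitamin D3 (50 nM or 3 nM final) for 16 h at 37 C. CCF4 beta-lactamase fluorescence was read; Hill fits gave IC50.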

[16] = target: Thyroid hormone receptor beta (Homo sapiens) (UniProt P10828); assay: qHTS assay for small molecule antagonists of thyroid hormone receptor beta signaling (AID 588547; active = well fitted inhibition curve with a large enough effect in the signal ratio, with a control signal flat, not every such curve was filed as active; the % refers to the signal ratio;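 note: cells stimulated with 0.4 nM T3 agonist during compound exposure; % is set by controls: 0 for no effect and ±100 for the full control effect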); conditions: TR-UAS-bla HEK293, beta-lactamase ratio, antagonist mode, 18 h
Method in brief: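 TR-UAS-bla GripTite HEK293 cells in 2% charcoal/dextran FBS medium were preincubated 4 h at 37 C, given compound (0.59 nM to 92 uM) plus 0.4 nM T3 (final) for 18 h, then CCF4 for 2 h at RT; Hill fit gave IC50.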

[17] = target: Voltage-gated inwardly rectifying potassium channel KCNH2 (Homo sapiens) (UniProt Q12809); assay: qHTS Assay for Small Molecule Inhibitors of the Human hERG Channel Activity (AID 588834); conditions: U2OS BacMam hERG, FluxOR thallium flux fluorescence; series mostly up to 46.1 µM;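 note: top concentration of the series differs between compounds; % is set by controls: 0 for no effect and ±100 for the full control effect; lower thallium flux fluorescence means stronger hERG block; nearly all actives have a fitted effect of over 50% in size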
Method in brief: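 hERG-BacMam U2OS, 2000 cells/well; 0.7X FluxOR loading 1 hr RT dark; cpd ~10 min 37 °C; stim buffer; FDSS fluorescence 2 min @ 1 s; AC50 Hill fit.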

[18] = qHTS assay for small molecule agonists of the antioxidant response element (ARE) signaling pathway (AID 651741; active = well fitted activation curve with a large enough effect in the signal ratio; the % refers to the signal ratio; note: % of control where 0% means no effect); conditions: HepG2 ARE-bla reporter, beta-lactamase FRET ratio, 16 h; series mostly up to 96 µM
Method in brief: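 ARE-bla HepG2 cells (beta-lactamase reporter under ARE control) were plated at 2,000 cells/well, preincubated 5 h at 37 C/5% CO2, then treated with DMSO-dissolved compounds for 16 h at 37 C; LiveBLAzer B/G FRET substrate added, fluorescence read after 2 h at room temperature.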

[19] = target: Nuclear receptor ROR-gamma (Homo sapiens) (UniProt P51449); assay: qHTS assay for small molecule antagonists of the retinoid-related orphan receptor gamma (ROR-gamma) signaling pathway (AID 651802); conditions: ROR-gamma antagonist cell reporter assay; series mostly up to 92.2 µM;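 note: CHO cells with doxycycline-induced ROR-gamma expression; % is set by controls: 0 for no effect and ±100 for the full control effect; nearly all actives have a fitted effect of over 60% in size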
Method in brief: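 Antagonism is scored as a fall in luminescence from a RORE-luciferase reporter in CHO cells expressing ROR under a TET-inducible promoter, measured 16hr after doxycycline induction in the presence of compound.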

[20] = qHTS assay for small molecule antagonists of the retinoid-related orphan receptor gamma (ROR-gamma) signaling pathway - cell viability counter screen (AID 720652; active = well fitted curve in the direction sought with a large enough effect in the repeat runs; an effect the other way counts as inactive or inconclusive;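 note: CHO reporter cells with doxycycline-induced ROR-gamma expression; compound exposure lasted 16 hr before ATP read; % is set by controls: 0 for no effect and ±100 for the full control effect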); conditions: RORgamma reporter cell line viability counter screen; series mostly up to 92.2 µM
Method in brief: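 Cytotoxicity is quantified via intracellular ATP (CellTiter-Glo luminescence) in doxycycline-induced CHO ROR response element-luciferase reporter cells treated with compound for 16 hr at 37 C, 5% CO2.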

Chain of Vitamin D3 receptor (Homo sapiens) (P11473 whole entry, looked up): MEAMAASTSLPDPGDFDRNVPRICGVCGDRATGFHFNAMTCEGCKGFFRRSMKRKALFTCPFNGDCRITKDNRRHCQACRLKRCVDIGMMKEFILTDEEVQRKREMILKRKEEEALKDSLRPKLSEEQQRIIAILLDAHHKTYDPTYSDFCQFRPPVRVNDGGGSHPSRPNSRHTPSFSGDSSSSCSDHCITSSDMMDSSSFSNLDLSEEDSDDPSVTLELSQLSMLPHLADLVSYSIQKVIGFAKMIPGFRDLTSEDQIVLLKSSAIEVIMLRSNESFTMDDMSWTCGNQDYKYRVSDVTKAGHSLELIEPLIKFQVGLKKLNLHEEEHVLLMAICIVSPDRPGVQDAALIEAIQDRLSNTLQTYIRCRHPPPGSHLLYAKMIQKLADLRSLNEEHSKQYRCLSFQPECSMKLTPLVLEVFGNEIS
Chain of Thyroid hormone receptor beta (Homo sapiens) (P10828 whole entry, looked up): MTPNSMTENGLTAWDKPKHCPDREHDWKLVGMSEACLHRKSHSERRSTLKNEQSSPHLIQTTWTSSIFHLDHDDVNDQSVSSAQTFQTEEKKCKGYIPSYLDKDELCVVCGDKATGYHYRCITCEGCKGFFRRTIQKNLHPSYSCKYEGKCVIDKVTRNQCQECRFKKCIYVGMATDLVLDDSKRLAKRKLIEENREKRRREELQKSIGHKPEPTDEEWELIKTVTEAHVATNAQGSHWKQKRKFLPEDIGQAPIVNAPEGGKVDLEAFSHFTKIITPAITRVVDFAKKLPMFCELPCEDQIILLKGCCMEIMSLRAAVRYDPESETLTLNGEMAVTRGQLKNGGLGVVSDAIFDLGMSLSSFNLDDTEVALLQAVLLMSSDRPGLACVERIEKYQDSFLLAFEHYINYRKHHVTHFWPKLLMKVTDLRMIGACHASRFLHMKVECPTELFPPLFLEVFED
Chain of Voltage-gated inwardly rectifying potassium channel KCNH2 (Homo sapiens) (Q12809 whole entry, looked up): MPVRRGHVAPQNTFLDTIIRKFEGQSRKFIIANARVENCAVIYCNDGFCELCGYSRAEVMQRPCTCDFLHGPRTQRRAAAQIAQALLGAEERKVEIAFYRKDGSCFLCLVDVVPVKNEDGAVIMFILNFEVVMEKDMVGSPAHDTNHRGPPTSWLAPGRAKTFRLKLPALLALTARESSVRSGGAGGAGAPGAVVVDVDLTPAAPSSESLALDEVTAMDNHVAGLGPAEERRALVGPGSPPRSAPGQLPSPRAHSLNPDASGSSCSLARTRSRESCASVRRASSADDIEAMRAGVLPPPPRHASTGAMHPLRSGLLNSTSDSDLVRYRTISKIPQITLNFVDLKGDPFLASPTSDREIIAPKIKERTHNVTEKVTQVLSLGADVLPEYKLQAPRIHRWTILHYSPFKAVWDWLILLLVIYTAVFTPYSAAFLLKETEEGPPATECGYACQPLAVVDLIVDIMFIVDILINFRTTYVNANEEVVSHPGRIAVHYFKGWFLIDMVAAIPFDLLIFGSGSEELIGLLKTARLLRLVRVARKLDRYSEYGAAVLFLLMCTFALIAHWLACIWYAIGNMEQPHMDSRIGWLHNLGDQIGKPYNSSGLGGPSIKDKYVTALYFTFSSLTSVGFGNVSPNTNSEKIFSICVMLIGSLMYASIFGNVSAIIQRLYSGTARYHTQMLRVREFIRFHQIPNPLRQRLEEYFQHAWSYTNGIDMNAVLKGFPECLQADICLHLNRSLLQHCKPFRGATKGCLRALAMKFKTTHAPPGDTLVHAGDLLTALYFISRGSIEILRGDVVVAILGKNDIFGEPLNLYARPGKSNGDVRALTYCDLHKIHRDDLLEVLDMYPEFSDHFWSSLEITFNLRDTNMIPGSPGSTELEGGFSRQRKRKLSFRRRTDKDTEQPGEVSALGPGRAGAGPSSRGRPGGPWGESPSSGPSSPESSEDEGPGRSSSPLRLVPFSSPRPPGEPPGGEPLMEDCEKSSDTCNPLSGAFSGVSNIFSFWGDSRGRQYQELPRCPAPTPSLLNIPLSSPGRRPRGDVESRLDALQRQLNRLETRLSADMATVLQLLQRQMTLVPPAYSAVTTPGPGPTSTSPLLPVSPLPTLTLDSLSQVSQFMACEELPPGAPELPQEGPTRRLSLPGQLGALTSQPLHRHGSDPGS
Chain of Nuclear receptor ROR-gamma (Homo sapiens) (P51449 whole entry, looked up): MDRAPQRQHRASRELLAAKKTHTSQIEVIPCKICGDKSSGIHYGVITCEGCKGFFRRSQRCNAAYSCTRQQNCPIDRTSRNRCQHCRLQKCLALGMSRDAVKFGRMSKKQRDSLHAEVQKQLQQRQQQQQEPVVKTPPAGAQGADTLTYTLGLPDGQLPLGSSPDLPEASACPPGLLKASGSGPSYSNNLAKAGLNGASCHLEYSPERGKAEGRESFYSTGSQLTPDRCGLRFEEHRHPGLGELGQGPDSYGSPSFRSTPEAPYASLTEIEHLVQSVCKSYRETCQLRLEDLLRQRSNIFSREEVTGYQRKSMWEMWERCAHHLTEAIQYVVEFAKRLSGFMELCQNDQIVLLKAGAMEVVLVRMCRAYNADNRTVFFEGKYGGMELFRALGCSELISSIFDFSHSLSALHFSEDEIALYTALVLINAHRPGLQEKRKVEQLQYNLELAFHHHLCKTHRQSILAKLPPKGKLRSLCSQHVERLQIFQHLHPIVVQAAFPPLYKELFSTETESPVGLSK

COC(=O)c1ccccc1C(=O)OC
inactive: outcome [1] | outcome [2] | outcome [3] | outcome [4] | outcome [5] | outcome [6] | outcome [7] | outcome [8] | outcome [9] | outcome [10] | outcome [11] | outcome [12] | outcome [13] | Potency [14] | outcome [15] | activity change % (negative = inhibition) [16] 0.995% and 14.6% | Potency [17] | Potency [18] | Potency [19] | outcome [20]

CCOc1cc(C=O)ccc1O
inactive: outcome [1] | outcome [2] | outcome [3] | outcome [4] | outcome [5] | outcome [6] | outcome [7] | outcome [8] | outcome [9] | outcome [10] | outcome [11] | outcome [12] | outcome [13] | Potency [14] | outcome [15] | activity change % (negative = inhibition) [16] 6.05% and -14.6% | Potency [17] | Potency [18] | Potency [19] | outcome [20]

From PubChem BioAssay (NCATS)
